Many of the other results were omitted from the sample, so hits are more common in it than they were.
Dicer processing = inhibitors of Dicer pre-microRNA processing, primary screen, biochemical, cat-ELCCA, chemiluminescence | Endoribonuclease Dicer (Homo sapiens), Q9UPY3 | cat-ELCCA pre-miR-21 Dicer processing; active compounds read high | z-score at 25 µM | 47,000 tested, 6% active | AID 1347074, 2019; in the data active means z-score above about 3, passing the limit was not always enough;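 further: plate controls were vehicle for no effect and no enzyme for full effect; higher signal means more uncleaved substrate so more Dicer inhibition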
Target sequence (Q9UPY3 whole entry, looked up): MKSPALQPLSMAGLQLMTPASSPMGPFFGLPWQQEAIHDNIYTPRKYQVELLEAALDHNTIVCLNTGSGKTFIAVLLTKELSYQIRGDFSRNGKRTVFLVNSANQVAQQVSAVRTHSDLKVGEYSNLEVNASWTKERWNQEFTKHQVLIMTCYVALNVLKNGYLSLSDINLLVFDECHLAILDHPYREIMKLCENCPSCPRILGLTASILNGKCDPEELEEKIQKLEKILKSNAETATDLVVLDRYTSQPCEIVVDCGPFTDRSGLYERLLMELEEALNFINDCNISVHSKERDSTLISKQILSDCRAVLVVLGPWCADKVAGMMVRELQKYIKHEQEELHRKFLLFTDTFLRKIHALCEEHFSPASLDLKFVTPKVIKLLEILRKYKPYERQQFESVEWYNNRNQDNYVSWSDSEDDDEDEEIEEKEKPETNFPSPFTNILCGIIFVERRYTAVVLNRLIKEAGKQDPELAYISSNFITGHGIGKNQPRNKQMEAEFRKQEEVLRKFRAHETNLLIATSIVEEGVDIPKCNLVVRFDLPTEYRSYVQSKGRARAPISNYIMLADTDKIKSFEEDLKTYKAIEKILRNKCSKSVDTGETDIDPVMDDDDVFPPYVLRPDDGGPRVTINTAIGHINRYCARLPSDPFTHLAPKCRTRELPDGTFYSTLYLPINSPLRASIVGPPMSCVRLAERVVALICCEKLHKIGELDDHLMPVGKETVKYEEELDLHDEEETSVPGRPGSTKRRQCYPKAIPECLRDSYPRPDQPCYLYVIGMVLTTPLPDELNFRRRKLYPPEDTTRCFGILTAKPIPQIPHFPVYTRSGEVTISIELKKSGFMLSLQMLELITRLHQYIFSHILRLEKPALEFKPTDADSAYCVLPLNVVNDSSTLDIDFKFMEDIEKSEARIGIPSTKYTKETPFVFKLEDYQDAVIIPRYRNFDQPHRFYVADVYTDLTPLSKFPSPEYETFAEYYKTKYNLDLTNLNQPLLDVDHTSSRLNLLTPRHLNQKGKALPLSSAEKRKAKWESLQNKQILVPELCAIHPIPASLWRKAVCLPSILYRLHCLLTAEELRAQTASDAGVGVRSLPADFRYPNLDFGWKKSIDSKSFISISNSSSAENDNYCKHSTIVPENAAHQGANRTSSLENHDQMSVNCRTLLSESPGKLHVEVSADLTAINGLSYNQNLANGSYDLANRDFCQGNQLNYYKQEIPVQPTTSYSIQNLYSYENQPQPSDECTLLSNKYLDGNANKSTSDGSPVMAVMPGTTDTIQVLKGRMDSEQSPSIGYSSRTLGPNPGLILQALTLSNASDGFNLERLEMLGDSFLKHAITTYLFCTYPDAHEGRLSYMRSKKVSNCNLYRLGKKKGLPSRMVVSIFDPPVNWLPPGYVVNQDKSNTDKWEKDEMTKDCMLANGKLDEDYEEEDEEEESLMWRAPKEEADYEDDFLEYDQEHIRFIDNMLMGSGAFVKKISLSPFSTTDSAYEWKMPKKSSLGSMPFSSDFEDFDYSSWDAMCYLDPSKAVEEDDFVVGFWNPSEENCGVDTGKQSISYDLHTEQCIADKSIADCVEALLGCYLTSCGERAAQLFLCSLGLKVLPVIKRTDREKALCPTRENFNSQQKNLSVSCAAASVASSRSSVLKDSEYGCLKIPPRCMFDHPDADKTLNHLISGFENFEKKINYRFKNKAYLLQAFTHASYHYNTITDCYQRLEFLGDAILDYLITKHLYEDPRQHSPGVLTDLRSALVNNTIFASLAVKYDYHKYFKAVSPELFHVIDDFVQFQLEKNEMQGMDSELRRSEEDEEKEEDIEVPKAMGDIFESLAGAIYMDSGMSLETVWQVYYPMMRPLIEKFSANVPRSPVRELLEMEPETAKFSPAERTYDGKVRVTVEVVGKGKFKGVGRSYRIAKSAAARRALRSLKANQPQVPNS
Active calls of the source: *.

SMILES	Dicer processing
COc1cc(/C=N/NC(=O)c2ccccc2N)cc(OC)c1OC	3.3*
NN1CC(=O)N(c2cccc(C(F)(F)F)c2)CC1=O	1.2
CCCOC(=O)C1=C(C)NC2=C(C(=O)CC(c3ccc(Cl)cc3)C2)C1c1ccc(O)cc1 (stereo unspecified)	4.7*
Cc1cc(C)c2c(n1)sc1c(=O)n(/N=C/c3ccccc3)c(C)nc12	-0.57
COc1ccc(C2C3C(=O)N(c4ccccc4)C(=O)C3ON2c2ccccc2)cc1 (stereo unspecified)	-0.29
CCCCCC1(C(=O)OCC)CC(C)(c2csc(N)n2)OC1=O (stereo unspecified)	-0.97
CCOC(=O)c1c(C)n(C)c2ccc(OCC(O)CN3CCN(C)CC3)cc12 (stereo unspecified)	0.6
CCOc1cccc(C2c3c(oc4ccccc4c3=O)C(=O)N2c2ccccn2)c1 (stereo unspecified)	5.9*
CCCCC(CC)CNC(=O)C1C2C=CC(O2)C1C(=O)O (stereo unspecified)	-0.18
Cc1ccc(S(=O)(=O)Nc2ccc(Cl)cc2SCc2ccccc2)cc1	0.6
Cc1cc(C)c2nc(Nc3nc(C)cc(C)n3)nc(C)c2c1	3.3*
CCOC(=O)c1cnc2c(-c3ccccc3)c(C(F)(F)F)sc2c1OCC	-0.56
CC1(C)CC(N2CCCCC2)=CC(=S)S1	0.21
O=C1C(=O)N(CCN2CCOCC2)C(c2cccs2)/C1=C(\O)c1ccc(F)cc1 (stereo unspecified)	0.17
O=C(NC1CCCCC1)N1c2ccccc2C=Cc2ccccc21	-0.23
COC(=O)CN1C(=O)C(=O)c2ccccc21	-1.6
Cc1ccn2cc(-c3cccc(S(=O)(=O)N4CCOCC4)c3)nc2c1	-0.79
N#Cc1c(NC(=O)c2ccc(S(=O)(=O)N3CCOCC3)cc2)sc2c1CCCC2	1.4
c1ccc(CN2CCN(Cc3c[nH]c4ccccc34)CC2)cc1	6.9*
COc1ccc(OC)c(C2CC(c3ccc(OC)c(OC)c3)=NN2S(=O)(=O)c2ccc(C)cc2)c1 (stereo unspecified)	-0.24
NNC(=O)CSc1ncnc2sc3c(c12)CCCC3	-0.2
COc1ccc(O)c(C2=NN3C(C2)c2ccccc2OC3c2ccsc2)c1 (stereo unspecified)	5.5*
CNC(=O)C(COCc1ccccc1)NC(=O)OC(C)(C)C (stereo unspecified)	-0.46
Cc1cc2c3c(c1)c1oc(=O)cc(O)c1c(=O)n3CCC2	0.01
COc1cccc(-c2[nH]nc(SC)c2C#N)c1	-1.6
SMILES	Dicer processing
CC(C)(C)OC(=O)N1CCCN(C(=S)Nc2ccccc2N2CCOCC2)CC1	-0.86
N#Cc1c(Cl)cccc1Oc1ccc(S(=O)(=O)Nc2ccccc2C(=O)NCC2CC2)cc1	0.88
O=C(CSc1nc2ccccc2s1)N1CCc2ccccc21	1.4
COc1cc(C(=O)Nc2ccc3n[nH]nc3c2)cc(OC)c1OC	-0.91
COC(=O)c1ccc(N2C(=O)CSC2c2ccc(OC)cc2)cc1 (stereo unspecified)	7
O=C1/C(=C/c2cccs2)CS/C1=C/c1cccs1	-3
S=C(NCCc1ccccc1)Nc1cccc(Cl)c1Cl	0.28
O=C(CSC1CS(=O)(=O)c2cc([N+](=O)[O-])ccc21)NNC(=O)c1ccccc1Cl (stereo unspecified)	-0.92
COC(=O)C1=C(C)NC2=C(C(=O)CC(C)(C)C2)C1c1cc2c(cc1Br)OCO2 (stereo unspecified)	0.96
Cc1ccc(C(=O)CC2(O)C(=O)N(CCc3ccccc3)c3ccc(Br)cc32)o1 (stereo unspecified)	2.5
O=[N+]([O-])c1ccc(Oc2c(Cl)cc(S(=O)(=O)N3CCOCC3)cc2Cl)c(Cl)c1	-0.33
O=C(O)c1ccc(N2C(=O)CC(N3CCOCC3)C2=O)cc1 (stereo unspecified)	-1.7
COc1ccc(C2C(C#N)=C(N)Oc3cc(O)ccc32)cc1Br (stereo unspecified)	0.46
O=C(NNC(=S)NCCc1ccccc1)c1ccncc1	-0.08
Cc1cc(NC(=O)CSc2nnc3c4ccccc4n(C)c3n2)no1	2.5
COc1ccc(-c2ccc(=O)[nH]n2)cc1	1.2
COc1ccc(OCC(O)CNC(=O)Nc2ccc(OCc3ccccc3)cc2)cc1 (stereo unspecified)	-0.86
CCOC(=O)c1cc(S(=O)(=O)C(C)C)c(SC)s1	3.8*
CCOc1cc(Br)c(C2C(C(=O)OC)=C(C)NC3=C2C(=O)c2ccccc23)cc1OC (stereo unspecified)	1.4
COC(=O)c1sc2c(c1N)CSc1ccc(Cl)cc1-2	-0.95
Oc1ccccc1-c1nc2ccccc2[nH]1	3.2*
CC(C)Oc1ccccc1-c1nc(SCC(=O)c2ccccc2)n[nH]1	-1.1
CC(C)(C)C(=O)c1cn(CC(=O)N2CCc3ccccc32)c2ccccc12	2.5
CCOC(=O)c1sc(N2C(=O)C(O)=C(C(=O)c3ccco3)C2c2cccs2)nc1C (stereo unspecified)	0.31
Cc1onc(-c2ccccc2Cl)c1C(=O)N1c2ccccc2NC(=O)CC1C (stereo unspecified)	-0.09
SMILES	Dicer processing
CC(C)C1CC(CCN2CCOCC2)(c2ccccc2)CCO1 (stereo unspecified)	0.98
CCOC(=O)c1ccc2c(c1)C1C=CCC1C(c1ccccc1)N2 (stereo unspecified)	-0.56
Cn1c(=O)c2c(ncn2CC(O)CN2CCOCC2)n(C)c1=O (stereo unspecified)	0.51
Cc1cc(N)n2nc(C)c(-c3ccc(Cl)cc3)c2n1	1.8
C#CC(C)(C)NS(=O)(=O)c1cc(Cl)c(Cl)cc1Cl	-0.24
Cc1cc(OC(=O)c2c(-c3ccccc3)noc2C)c2cc(F)ccc2n1	1.9
O=c1cc(C(F)(F)F)[nH]n1-c1nc2ccccc2s1	0.2
CC(C)(C)c1cc(C(C)(C)C)n(-c2ccc(C(=O)O)cc2)n1	-0.66
Cc1onc(-c2ccccc2)c1NC(=O)O/N=C(\N)c1ccc(Cl)cc1	0.68
CCOC(=O)Cc1nnc(NC(=O)Nc2ccccc2)s1	1.7
CC(C)(C)OC(=O)N[C@@H](Cc1ccccc1)C(=O)NN	2.5
O=C(ON=C1CC2CCCC(C1)N2Cc1ccccc1)c1ccc(F)cc1	3.1*
COC(=O)C1=C(C)Nc2nnnn2C1c1ccc(OCc2ccccc2)c(OC)c1 (stereo unspecified)	-1.3
Cc1ccc2nc(-c3ccc(Cl)c(C)c3)cn2c1	0.09
CC(CN1CCOCC1)OC(=O)c1ccco1 (stereo unspecified)	0.25
CCOCCOC(=O)C1=C(C)NC2=C(C(=O)CC(c3ccccc3)C2)C1c1ccc(F)cc1 (stereo unspecified)	1.6
Cc1ccnc(Nc2nc(-c3ccc(O)cc3)cs2)c1	4.5
Cn1c(=O)c2c(nc(NCc3cccnc3)n2Cc2ccccc2F)n(C)c1=O	1.8
C=C(C)c1cccc(C(C)(C)NC(=O)N2CCN(c3ccccn3)CC2)c1	1.4
CCOC(=O)c1c(C)oc2ccc(NS(=O)(=O)c3ccc(Cl)cc3)cc12	3.6*
Cn1ncc2c(NNS(=O)(=O)c3ccccc3)ncnc21	0.1
Cc1nc(Nc2nc3ccccc3c(=O)[nH]2)nc2c(C)cccc12	4*
COc1ccc(O)c(C2=NN3C(C2)c2cccc(OC)c2OC3c2ccncc2)c1 (stereo unspecified)	6.2*
COC(=O)CCS(=O)(=O)c1ccc(Br)cc1	2.1
O=c1oc2ccc(NS(=O)(=O)c3ccc(F)cc3)cc2s1	4.9*
SMILES	Dicer processing
CCCOC(=O)C1=C(C)NC2=C(C(=O)CC(C)(C)C2)C1c1cc(Cl)c(O)c(OC)c1 (stereo unspecified)	-0.03
O=C(c1nn2c(C(F)(F)F)cc(-c3ccc(F)cc3)nc2c1Cl)N1CCOCC1	4.2*
COc1ccc(C(=O)COC(=O)c2ccc(N3C(=O)C4CC=CCC4C3=O)cc2)cc1 (stereo unspecified)	0.35
Cc1c(-c2nnc(-c3cccc(C(F)(F)F)c3)o2)sc2nc(-c3ccc(Cl)cc3)nn12	-0.53
COc1ccc(-c2nnsc2N)cc1	0.86
COC(=O)C12CC3CC(C1)CC(C(=O)OC)(C3)C2	1.3

Screening data: PubChem BioAssay, Center for Chemical Genomics, University of Michigan
